Assay results as given in PubChem BioAssay (NCATS).
Values joined by “and” are separate entries in the source; they are usually repeats but may differ in a detail not shown here. Identical values can stand only once. Inconclusive results are not listed. Where a call stands in place of a potency, no number is given. Some compounds were tested as several samples or in several runs, with calls that do not always agree. Active and inactive are the calls of the source. Unless noted, calls follow the shape of the dose curve; as a rule, active = well fitted curve in the direction sought with a large enough effect; inconclusive = small, poorly fitted or top-dose-only effect, or another doubt; inactive = no such curve, though single readings can be large; an effect the other way counts as inactive or inconclusive.

Key:
[1] = Primary qHTS for inhibitors of nuclear receptor binding SET domain protein 2 (NSD2) in an RCH-ACV wild type WT cells (2C) (AID 1645877); also: nearly all actives have a fitted effect of over 70% in size; also: potency is read from the fitted curve at half-maximal effect
[2] = target: Catechol O-methyltransferase (Homo sapiens) (UniProt P21964); assay: Confirmatory Screen for Target Class Profiling of Small Molecule Inhibitors of Methyltransferases (AID 1745852; calls by dose curve; also: potency is read from the fitted curve at half-maximal effect); conditions: MTase-Glo luminescence, SAH detection, recombinant enzyme; measured here: COMT max response; stronger effect = lower value
[3] = target: Guanidinoacetate N-methyltransferase (Homo sapiens) (UniProt Q14353); assay: as above; conditions: MTase-Glo luminescence, SAH detection, recombinant enzyme; activity change, negative = inhibition: at 57.3 µM (top of the series) unless noted
[4] = target: Nicotinamide N-methyltransferase (Homo sapiens) (UniProt P40261); assay: as above; conditions: MTase-Glo luminescence, SAH detection, recombinant enzyme; measured here: NNMT max response; stronger effect = lower value
[5] = target: Phenylethanolamine N-methyltransferase (Homo sapiens) (UniProt P11086); assay: as above; conditions: MTase-Glo luminescence, SAH detection, recombinant enzyme; measured here: PNMT max response; stronger effect = lower value
[6] = target: Glutathione peroxidase 1 (Homo sapiens) (UniProt P07203); assay: Primary qHTS Assay for Inhibitors of Recombinant Selenoprotein Glutathione Peroxidase 1 (GPX1) (AID 1845191); also: nearly all actives have a fitted effect of over 65% in size; also: potency is read from the fitted curve at half-maximal effect
Outline: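 GR-coupled readout: NADPH consumption tracked by fluorescence, ex 340/em 450 nm, at t=0 and after 15 min at RT. Final mix 10 nM GPX1, 1 mM GSH, 0.5 mM CHP, 0.5 mM NADPH, 100 nM GR, 0.01% BSA, following 30 min enzyme–compound preincubation.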

[7] = target: Phospholipid hydroperoxide glutathione peroxidase GPX4 (Homo sapiens) (UniProt P36969); assay: Primary qHTS Assay for Inhibitors of Recombinant Selenoprotein Glutathione Peroxidase 4 (GPX4) (AID 1845192); also: nearly all actives have a fitted effect of over 65% in size; also: potency is read from the fitted curve at half-maximal effect
Outline: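 Steps: GPX4 plus compound, 30 min RT; add GR/GSH/NADPH master mix; start with cumene hydroperoxide; read 340/450 nm fluorescence at 0 and 15 min. Finals were 200 nM GPX4, 1 mM GSH, 0.5 mM CHP, 0.5 mM NADPH, 100 nM GR.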

[8] = target: Luciferin 4-monooxygenase (Photinus pyralis) (UniProt P08659); assay: Primary firefly luciferase (FLuc) qHTS assay for identification of artifact compounds. (AID 1845220); also: nearly all actives have a fitted effect of over 60% in size
Outline: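 Titrated compounds were incubated 15 min at RT, protected from light, with luciferin and ATP at 10 uM; reaction started with 10 nM FLuc, luminescence imaged at 5 min, and concentration-response fitted by Hill equation.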

[9] = Primary fluorescence-based thiol-reactive (MSTI) qHTS assay for identification of artifact compounds. (AID 1845221);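 also: thiol-reactive compounds lower the probe fluorescence signal; nearly all actives have a fitted effect of over 65% in size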
Outline: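 A multi-concentration qHTS design tested compounds against 4 uM MSTI, pH 7.4 phosphate-buffered saline. Plates were protected from light for 1 h at room temperature before imaging fluorescence.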

[10] = system: Nanoluciferase (engineered Oplophorus gracilirostris luciferase); assay: Primary Nanoluciferase (NLuc) qHTS assay for identification of artifact compounds. (AID 1845222);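 also: NLuc secreted into diluted conditioned medium of S16 cells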
Outline: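 qHTS format, against NLuc in S16 cell-conditioned medium. Nano-Glo substrate 1:100 was added after 15 min at room temperature. Luminescence was taken after a further 5 min.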

[11] = Primary redox qHTS assay for identification of artifact compounds. (AID 1845223)
Outline: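 Redox-cycling detection via DTT (250 uM final) oxidation coupled to Amplex Red (25 uM)/HRP (250 mU/mL) in HBSS. 15 min preincubation plus 30 min after DTT, room temperature. Ex/Em 525/598 nm; 4-parameter Hill fit against DMSO and 10 uM DA3003.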

[12] = target: Rap guanine nucleotide exchange factor 3 (Homo sapiens) (UniProt O95398); assay: Confirmatory qHTS for antagonist of cAMP-regulated guanine nucleotide exchange factor 3 (EPAC1) (AID 1645880); conditions: EPAC1 Rap1B-BODIPY-GDP exchange, fluorescence; also: potency is read from the fitted curve at half-maximal effect; nearly all actives have a fitted effect of over 55% in size
Outline: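 Released BODIPY-GDP fluoresces less than Rap1-bound BODIPY-GDP; the signal is followed at 480/540 nm at 5-min intervals over 30 min, after 5 min at room temperature. Reactions contain 100 nM EPAC1, 250 nM RAP1B-BODIPY-GDP and 50 uM GDP; results are normalized to ATA and DMSO.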

[13] = target: Rap guanine nucleotide exchange factor 3 (Homo sapiens) (UniProt O95398); assay: Confirmatory qHTS for agonist of cAMP-regulated guanine nucleotide exchange factor 3 (EPAC1) (AID 1645881);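 also: EPAC1 catalysed release of BODIPY-GDP from Rap1B seen as fluorescence loss; nearly all actives have a fitted effect of over 75% in size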
[14] = target: Rap guanine nucleotide exchange factor 4 (Homo sapiens) (UniProt Q8WZA2); assay: Confirmatory qHTS for agonist of cAMP-regulated guanine nucleotide exchange factor 4 (EPAC2) (AID 1645884);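 also: nucleotide exchange releases bodipy-GDP from Rap1 and this lowers its fluorescence; nearly all actives have a fitted effect of over 65% in size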
[15] = target: Rap guanine nucleotide exchange factor 4 (Homo sapiens) (UniProt Q8WZA2); assay: Confirmatory qHTS for antagonist of cAMP-regulated guanine nucleotide exchange factor 4 (EPAC2) (AID 1645885); conditions: EPAC2 Rap1B-BODIPY-GDP exchange fluorescence, biochemical; also: potency is read from the fitted curve at half-maximal effect; nearly all actives have a fitted effect of over 25% in size
[16] = NCATS anti-infectives library activity on the primary C. elegans qHTS viability assay (AID 1745855; calls by dose curve)
Outline: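 GFP read-out by 488 nm laser cytometry at day 0, 3 and 7, gated on object perimeter, area and peak intensity, scored viability of PE254-GFP-FLuc worms exposed to compound in S medium with bacterial capsules at 21 °C.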

[17] = NCATS anti-infectives library activity on HEK293 viability as a counter-qHTS vs the C. elegans viability qHTS (AID 1745854)
Outline: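 Cytotoxicity counter-screen to a worm viability qHTS: CellTiter-Glo luminescence read 10 min after reagent addition. Compounds (final up to 41.7 uM, a 1:5 dilution series) incubated 24 hr at 37C with 1,500 HEK293 cells per well; digitonin control.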

Phenylethanolamine N-methyltransferase (Homo sapiens), sequence (P11086 whole entry, looked up): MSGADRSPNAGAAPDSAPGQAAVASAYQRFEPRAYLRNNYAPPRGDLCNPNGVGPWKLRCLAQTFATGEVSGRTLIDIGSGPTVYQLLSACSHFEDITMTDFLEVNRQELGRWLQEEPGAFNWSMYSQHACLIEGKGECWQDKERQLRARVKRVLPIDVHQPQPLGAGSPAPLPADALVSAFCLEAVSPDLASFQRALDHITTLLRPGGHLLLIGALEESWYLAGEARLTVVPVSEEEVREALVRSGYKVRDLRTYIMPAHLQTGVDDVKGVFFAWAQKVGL
Glutathione peroxidase 1 (Homo sapiens), sequence (P07203 whole entry, looked up): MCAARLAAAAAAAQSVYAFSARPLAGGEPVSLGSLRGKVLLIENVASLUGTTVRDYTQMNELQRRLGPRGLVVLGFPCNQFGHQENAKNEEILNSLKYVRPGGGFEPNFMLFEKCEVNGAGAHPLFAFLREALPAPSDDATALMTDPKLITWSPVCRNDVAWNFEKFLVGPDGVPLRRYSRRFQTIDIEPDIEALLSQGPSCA
Nicotinamide N-methyltransferase (Homo sapiens), sequence (P40261 whole entry, looked up): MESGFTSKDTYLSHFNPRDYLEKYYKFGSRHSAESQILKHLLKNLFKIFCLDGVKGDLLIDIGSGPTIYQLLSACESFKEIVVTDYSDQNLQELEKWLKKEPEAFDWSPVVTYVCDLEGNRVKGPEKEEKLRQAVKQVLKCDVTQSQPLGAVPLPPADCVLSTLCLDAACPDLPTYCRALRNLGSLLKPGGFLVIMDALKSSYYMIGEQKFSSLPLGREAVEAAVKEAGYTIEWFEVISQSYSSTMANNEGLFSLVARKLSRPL
Phospholipid hydroperoxide glutathione peroxidase GPX4 (Homo sapiens), sequence (P36969 whole entry, looked up): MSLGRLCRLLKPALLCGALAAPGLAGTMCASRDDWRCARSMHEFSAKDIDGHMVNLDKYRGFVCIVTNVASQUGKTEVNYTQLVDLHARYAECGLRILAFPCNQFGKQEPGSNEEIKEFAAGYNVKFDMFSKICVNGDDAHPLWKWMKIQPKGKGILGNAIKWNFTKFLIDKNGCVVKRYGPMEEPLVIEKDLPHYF
Catechol O-methyltransferase (Homo sapiens), sequence (P21964 whole entry, looked up): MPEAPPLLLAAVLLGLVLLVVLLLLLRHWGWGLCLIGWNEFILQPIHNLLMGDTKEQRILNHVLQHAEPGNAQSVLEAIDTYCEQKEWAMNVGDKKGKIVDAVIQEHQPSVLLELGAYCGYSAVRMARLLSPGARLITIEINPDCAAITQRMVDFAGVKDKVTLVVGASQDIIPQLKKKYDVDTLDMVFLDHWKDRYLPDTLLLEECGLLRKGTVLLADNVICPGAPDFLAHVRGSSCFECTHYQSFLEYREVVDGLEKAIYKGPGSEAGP
Rap guanine nucleotide exchange factor 4 (Homo sapiens), sequence (Q8WZA2 whole entry, looked up): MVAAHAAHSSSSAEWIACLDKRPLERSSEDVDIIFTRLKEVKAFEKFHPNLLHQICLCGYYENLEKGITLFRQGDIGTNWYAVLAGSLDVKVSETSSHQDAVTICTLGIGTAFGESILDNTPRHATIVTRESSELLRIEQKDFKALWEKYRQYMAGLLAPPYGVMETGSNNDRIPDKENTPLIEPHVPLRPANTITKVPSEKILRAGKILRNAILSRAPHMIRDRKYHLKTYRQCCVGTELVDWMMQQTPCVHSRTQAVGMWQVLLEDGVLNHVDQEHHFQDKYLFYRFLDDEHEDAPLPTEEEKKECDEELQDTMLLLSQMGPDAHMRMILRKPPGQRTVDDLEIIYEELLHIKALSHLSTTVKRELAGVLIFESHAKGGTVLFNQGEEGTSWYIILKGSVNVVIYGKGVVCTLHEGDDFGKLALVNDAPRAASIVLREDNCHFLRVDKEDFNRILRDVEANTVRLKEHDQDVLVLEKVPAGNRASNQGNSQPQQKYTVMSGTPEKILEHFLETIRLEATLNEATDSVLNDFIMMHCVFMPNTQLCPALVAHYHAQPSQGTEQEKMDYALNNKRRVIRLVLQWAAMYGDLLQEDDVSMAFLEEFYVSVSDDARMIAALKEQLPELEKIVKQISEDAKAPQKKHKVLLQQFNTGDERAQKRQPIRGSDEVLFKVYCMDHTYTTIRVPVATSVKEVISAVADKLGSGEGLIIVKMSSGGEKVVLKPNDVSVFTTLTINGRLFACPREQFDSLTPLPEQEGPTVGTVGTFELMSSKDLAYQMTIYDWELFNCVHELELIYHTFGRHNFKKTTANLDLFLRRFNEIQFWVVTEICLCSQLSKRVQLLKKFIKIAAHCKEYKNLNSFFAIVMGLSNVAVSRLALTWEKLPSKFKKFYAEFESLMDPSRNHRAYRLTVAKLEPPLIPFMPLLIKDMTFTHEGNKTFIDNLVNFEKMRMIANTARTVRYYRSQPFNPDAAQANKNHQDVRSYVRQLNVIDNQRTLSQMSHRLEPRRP
Rap guanine nucleotide exchange factor 3 (Homo sapiens), sequence (O95398 whole entry, looked up): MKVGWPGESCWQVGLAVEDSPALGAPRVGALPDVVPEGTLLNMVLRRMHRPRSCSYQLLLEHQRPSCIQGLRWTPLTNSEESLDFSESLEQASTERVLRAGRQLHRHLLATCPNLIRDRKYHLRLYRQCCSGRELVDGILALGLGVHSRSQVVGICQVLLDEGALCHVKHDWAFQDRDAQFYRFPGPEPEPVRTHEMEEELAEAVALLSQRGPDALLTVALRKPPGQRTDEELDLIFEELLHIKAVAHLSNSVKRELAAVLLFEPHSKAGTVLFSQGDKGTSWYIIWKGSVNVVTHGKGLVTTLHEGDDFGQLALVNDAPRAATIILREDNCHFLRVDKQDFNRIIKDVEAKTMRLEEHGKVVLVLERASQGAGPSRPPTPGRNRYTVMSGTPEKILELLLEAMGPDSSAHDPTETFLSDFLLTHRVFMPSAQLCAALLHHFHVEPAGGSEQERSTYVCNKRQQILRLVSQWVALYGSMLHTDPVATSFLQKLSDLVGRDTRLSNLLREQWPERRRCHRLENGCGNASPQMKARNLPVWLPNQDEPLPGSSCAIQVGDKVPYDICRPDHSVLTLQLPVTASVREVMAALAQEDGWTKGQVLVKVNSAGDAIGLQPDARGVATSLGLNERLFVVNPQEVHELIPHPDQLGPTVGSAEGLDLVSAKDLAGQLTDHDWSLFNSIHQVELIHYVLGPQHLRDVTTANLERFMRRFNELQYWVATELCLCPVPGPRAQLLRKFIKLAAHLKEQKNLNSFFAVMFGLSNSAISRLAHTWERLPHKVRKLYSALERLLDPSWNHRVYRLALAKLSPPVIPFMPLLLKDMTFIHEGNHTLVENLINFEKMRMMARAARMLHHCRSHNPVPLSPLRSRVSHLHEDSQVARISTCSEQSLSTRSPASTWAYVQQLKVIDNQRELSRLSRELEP

Question: For CCn1nnc2c(N3CCOCC3)nc(-c3ccc(NC(=O)Nc4ccc(C(=O)N5CCN(C)CC5)cc4)cc3)nc21, which Potency [1] is on record?
Answer: 46.1 nM (active) and 59 nM (active)

Question: What about the activity [2] of the same molecule?
Answer: -6.26%

Question: What about the activity change, negative = inhibition [3] of the same molecule?
Answer: 0%

Question: What about the activity [4] of the same molecule?
Answer: -65.9%

Question: What about the activity [5] of the same molecule?
Answer: -1.56%

Question: And the Potency [6]?
Answer: inactive

Question: What about the Potency [7] of the same molecule?
Answer: inactive

Question: What about the Potency [8] of the same molecule?
Answer: inactive

Question: What about the Potency [9] of the same molecule?
Answer: inactive

Question: What about the Potency [10] of the same molecule?
Answer: inactive

Question: With CC1(C)CC(=O)c2c(C(F)(F)F)nn(-c3ccc(C(N)=O)c(NC4CCC(OC(=O)CN)CC4)c3)c2C1 (stereo not given) as the molecule, how does the Potency [1] read?
Answer: 81.7 nM (active) and 118 nM (active)

Question: And the activity [2]?
Answer: -2.7%

Question: What about the activity change, negative = inhibition [3] of the same molecule?
Answer: 0%

Question: And the activity [4]?
Answer: -47.8%

Question: And the activity [5]?
Answer: -0.772%

Question: What about the Potency [6] of the same molecule?
Answer: inactive

Question: And the Potency [7]?
Answer: inactive

Question: What about the Potency [8] of the same molecule?
Answer: inactive

Question: And the Potency [9]?
Answer: inactive

Question: And the Potency [10]?
Answer: inactive

Question: And the Potency [11]?
Answer: inactive

Question: Which results are given for COc1cc(C(=O)NS(=O)(=O)c2ccccc2C)ccc1Cc1cn(C)c2ccc(NC(=O)OC3CCCC3)cc12?
Answer: Potency [1]: inactive; Potency [12]: 25 µM (active); outcome [13]: inactive; outcome [14]: inactive; Potency [15]: 49.4 µM (active); Potency [6]: inactive

Question: What does the source list for CCS(=O)(=O)c1cccc(-c2cc(C(=O)NC3CCN(C)CC3)c(C)c3[nH]c4ncc(C)cc4c23)c1?
Answer: Potency [1]: 35.8 nM (active) and 41.7 nM (active); activity [2]: -16.8% and -13.7%; Potency [3]: 18.8 µM (active); activity change, negative = inhibition [3]: -3.37%; activity [4]: -55.9% and -55.5%; activity [5]: -15.8% and -17.5%; Potency [6]: inactive; Potency [7]: inactive; Potency [8]: inactive; Potency [9]: inactive; Potency [10]: inactive; Potency [11]: inactive

Question: Which Potency [1] does the source give for N#Cc1c(O)c2c(-c3ccc(-c4ccccc4O)cc3)csc2[nH]c1=O here?
Answer: inactive

Question: What about the activity [2] of the same molecule?
Answer: 1.41%

Question: And the activity change, negative = inhibition [3]?
Answer: 0%

Question: What about the activity [4] of the same molecule?
Answer: -31.1%

Question: And the activity [5]?
Answer: -7.68%

Question: And the Potency [6]?
Answer: 12.8 µM (active) and inactive

Question: And the Potency [7]?
Answer: inactive

Question: And the Potency [9]?
Answer: inactive

Question: What does the source list for Nc1ncnc2c1c(-c1cccc(OCc3ccccc3)c1)cn2C1CC(CN2CCCC2)C1 (stereo not given)?
Answer: Potency [1]: 10.5 µM (active); activity [2]: -58.1%; Potency [3]: 27.1 µM (active); activity [4]: -68.2%; activity [5]: -98.1%; Potency [6]: inactive; Potency [7]: inactive; Potency [8]: inactive; Potency [9]: inactive; Potency [10]: inactive; Potency [11]: inactive

Question: What does the source list for Cc1cc(Nc2nc(N[C@@H](C)c3ccc(F)cc3)c(C#N)cc2F)n[nH]1?
Answer: Potency [1]: 578 nM (active) and 742 nM (active); activity [2]: -4.92%; activity change, negative = inhibition [3]: 0%; activity [4]: -35.7%; activity [5]: -6.34%; Potency [16]: inactive; Potency [6]: inactive; Potency [7]: inactive; Potency [9]: inactive; Potency [10]: inactive; Potency [11]: inactive

Question: For Nc1ccccc1NC(=O)c1ccc(CNC(=O)OCc2cccnc2)cc1, which Potency [1] is on record?
Answer: 459 nM (active) and 662 nM (active)

Question: What about the Potency [17] of the same molecule?
Answer: inactive

Question: What about the Potency [6] of the same molecule?
Answer: inactive

Question: What about the Potency [8] of the same molecule?
Answer: inactive

Question: What about the Potency [9] of the same molecule?
Answer: inactive

Question: And the Potency [10]?
Answer: inactive

Question: For CC(C)c1cc(-c2n[nH]c(=O)n2-c2ccc3c(ccn3C)c2)c(O)cc1O, which Potency [1] is on record?
Answer: 25.8 nM (active) and 29.5 nM (active)

Question: And the activity [2]?
Answer: -27.7%

Question: And the Potency [3]?
Answer: 30.4 µM (active)

Question: What about the activity [4] of the same molecule?
Answer: -33.4%

Question: What about the activity [5] of the same molecule?
Answer: -21.8%

Question: What about the Potency [6] of the same molecule?
Answer: inactive

Question: And the Potency [7]?
Answer: inactive

Question: And the Potency [8]?
Answer: inactive

Question: What about the Potency [9] of the same molecule?
Answer: inactive

Question: And the Potency [10]?
Answer: inactive

Question: And the Potency [11]?
Answer: inactive

Question: For Cc1nc(Nc2n[nH]c3c2CN(C(=O)N[C@H](CN(C)C)c2ccccc2)C3(C)C)c2sccc2n1, which Potency [1] is on record?
Answer: 16.3 nM (active) and 11.8 nM (active)

Question: And the activity [2]?
Answer: -6.29%

Question: What about the Potency [3] of the same molecule?
Answer: 0.0061 µM (active)

Question: And the activity [4]?
Answer: -22.7%

Question: And the activity [5]?
Answer: -1.08%

Question: What about the Potency [6] of the same molecule?
Answer: inactive

Question: And the Potency [7]?
Answer: inactive

Question: What about the Potency [8] of the same molecule?
Answer: inactive

Question: What about the Potency [9] of the same molecule?
Answer: inactive

Question: And the Potency [10]?
Answer: inactive

Question: And the Potency [11]?
Answer: inactive

Question: With COCCOc1ccc2c(c1)ncn2-c1ccc2cccc(N3CCC(N)CC3)c2n1 as the molecule, how does the Potency [1] read?
Answer: 2.3 µM (active) and 2.35 µM (active)

Question: And the activity [2]?
Answer: -17.6%

Question: And the Potency [3]?
Answer: 48.2 µM (active)

Question: And the activity [4]?
Answer: -9.06%

Question: What about the activity [5] of the same molecule?
Answer: -17.7%

Question: And the Potency [6]?
Answer: inactive

Question: And the Potency [7]?
Answer: inactive

Question: What about the Potency [9] of the same molecule?
Answer: inactive

Question: What about the Potency [10] of the same molecule?
Answer: inactive

Question: Which Potency [1] does the source give for CN1CCC(CNc2ccc3ncc(-c4cccc(OC(F)(F)F)c4)n3n2)CC1 here?
Answer: 2.05 µM (active) and 3.32 µM (active)

Question: And the activity [2]?
Answer: -52.2%

Question: What about the Potency [3] of the same molecule?
Answer: 30.4 µM (active)

Question: What about the activity [4] of the same molecule?
Answer: -51.9%

Question: What about the activity [5] of the same molecule?
Answer: -68.8%

Question: And the Potency [7]?
Answer: 22.7 µM (active) and 14.3 µM (active)

Question: And the Potency [8]?
Answer: inactive

Question: What about the Potency [9] of the same molecule?
Answer: inactive

Question: What about the Potency [10] of the same molecule?
Answer: inactive

Question: Which results are given for C[C@@H](Oc1cc(-c2cnn(C3CCNCC3)c2)cnc1N)c1c(Cl)ccc(F)c1Cl?
Answer: Potency [1]: 1.15 µM (active) and 1.29 µM (active) and 1.05 µM (active); activity [2]: -38.2% and -62.1%; Potency [3]: 27.1 µM (active); activity [4]: -57.8% and -68.4%; activity [5]: -33.1% and -60.2%; Potency [6]: inactive; Potency [7]: inactive; Potency [8]: inactive; Potency [9]: inactive; Potency [10]: inactive; Potency [11]: inactive

Question: What does the source list for Nc1ncnc2c1c(-c1cnc3[nH]ccc3c1)nn2C1CCCC1?
Answer: Potency [1]: 365 nM (active) and 417 nM (active); activity [2]: -9.35%; activity change, negative = inhibition [3]: 0.397%; activity [4]: -56.1%; activity [5]: -52.4%; Potency [6]: inactive; Potency [7]: inactive; Potency [9]: inactive; Potency [10]: inactive
